OPRM1-OPRD1 ag: agonists of human mu-delta opioid receptor heterodimerization | P35372+P41143 | cells, OPRM1-OPRD1 heterodimerization, luminescence | activation, % at 9.3 µM | hit rate 0.3% among 340,000 | AID 504326; in the data active = activation above about 18%
m5-HT2A agonist: agonists of mouse serotonin 5-HT2A receptor (HTR2A); P35363; CHO-K1 mHTR2A beta-arrestin complementation, luminescence; percent of 30 µM serotonin response; activation, % at 7.6 µM; hit rate 0.66% among 360,000; AID 624169;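 active = activation above a run cutoff, the mean activation of all tested compounds plus 3 SD, cut at about 14% in these data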
MOR-DOR inv ag: mu-delta opioid heterodimer inverse agonism; P35372+P41143; cell-based MOR-DOR heterodimer luminescence; inhibition, % at 9.3 µM; hit rate 0.21% among 340,000; in the data active = inhibition above about 22%, passing the limit was not always enough
HTR5A inv ctr: HTR5A inverse agonism, opioid heterodimer counter-screen. HTR5A cell line, luminescence. P47898. hit rate 0.083% among 340,000. inhibition, % at 9.3 µM. AID 504634; in the data active = inhibition mostly above about 23%, no sharp cut-off; inactive = mostly below about 18%
Target sequence (P47898 whole entry, looked up): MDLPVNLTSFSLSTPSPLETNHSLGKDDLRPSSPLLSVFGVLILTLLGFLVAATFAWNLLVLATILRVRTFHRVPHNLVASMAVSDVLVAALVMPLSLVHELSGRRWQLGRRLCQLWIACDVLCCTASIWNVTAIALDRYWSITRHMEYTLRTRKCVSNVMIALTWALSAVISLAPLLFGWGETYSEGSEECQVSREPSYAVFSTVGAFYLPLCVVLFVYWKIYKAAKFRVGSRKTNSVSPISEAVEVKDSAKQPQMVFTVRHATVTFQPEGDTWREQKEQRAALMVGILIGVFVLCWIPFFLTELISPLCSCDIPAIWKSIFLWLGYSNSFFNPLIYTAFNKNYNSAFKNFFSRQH
HTR5A ag: counter-screen for OPRM1-OPRD1 agonists: human HTR5A agonism; HTR5A agonist assay, luminescence, cell-based; activation, % at 9.3 µM; hit rate 0.61% among 340,000; AID 504692; in the data active = activation mostly above about 9.5%, no sharp cut-off; inactive = mostly below about 7.6%
Of the large screens only hits and unclear results are named; the others gave an inactive call. Rows were chosen to be rich in hits. Some 1.6% of all compounds tested hit in one or more screens of this group.

C#CCOCCOCCOCCNc1nc(N2CCN(C(=O)CCCCCCCCCCNC(=O)[C@H]([C@@H](C)CC)n3cc(CCCCCN)nn3)CC2)nc(N2CCN(C(=O)CCCCCCCCCCNC(=O)[C@H]([C@@H](C)CC)n3cc(CCCCN=C(N)N)nn3)CC2)n1	m5-HT2A agonist 16
COc1ccc(CNC(=O)Cn2nc(C(F)(F)F)c(Br)c2C)cc1	none
O=C(Nc1ccc(N2CCN(C(=O)c3ccco3)CC2)cc1)c1ccc([N+](=O)[O-])cc1Cl	HTR5A ag 10
Cc1ccc(C)c(S(=O)(=O)N2CCN(C(=O)[C@H](Cc3ccccc3)NC(=O)c3ccco3)CC2)c1	none
CC(=O)c1c(C)nc2nonc2c1N	none
Cn1c(=O)c2c(nc(NCc3ccco3)n2C/C=C/c2ccccc2)n(C)c1=O	HTR5A ag 11
CCOc1ccc(NC(=O)Cc2ccc(S(=O)(=O)N3CCCCC3)cc2)cc1OCC	HTR5A ag 11
COc1ccc(NC(=O)CN2CCC(C)CC2)c([N+](=O)[O-])c1	none
Cc1nn(-c2ccccc2)c(C)c1NC(=O)COC(=O)Cc1ccccc1F	HTR5A ag 12
CCOC(=O)c1sc2c(c1C)c(=O)n(Cc1ccccc1)c(=O)n2CCN(C)C	none
CCCCCCOC(=O)c1ccc(OC(=O)c2cccnc2)cc1	m5-HT2A agonist 22
CC[C@@]1(C(=O)OC)N[C@H](CN(C)S(=O)(=O)c2ccc(OC(F)(F)F)cc2)[C@@H]2C(=O)N(C)C(=O)[C@@H]21	none
CCOc1ccc(NC(=S)N(CCOC)C(C)c2cccnc2)cc1 (stereo not drawn)	none
Cc1ccc(NC(=O)c2ccc(NC(=O)c3ccccc3)cc2)cc1C	HTR5A ag 13
Cc1c(CCOC(=O)c2ccc(Cl)cc2Cl)sc[n+]1CC(=O)c1ccc(Br)cc1	none
COc1ccc(OC)c(S(=O)(=O)N2CCCC(C(=O)N3CCOCC3)C2)c1 (stereo not drawn)	none
Cc1ccccc1-n1c(SCc2cccc(F)c2)nc2[nH]ncc2c1=O	HTR5A ag 14
COc1cc2c(cc1OC)C1=CC(=O)C(=O)N1C(C)(C)C2	none
COc1ccc(NC(=O)N2CCCC(c3nc(-c4ccc(C(C)C)cc4)no3)C2)cc1 (stereo not drawn)	HTR5A ag 12
COc1cc(C(CC(=O)Nc2cc(C)ccn2)N2Cc3ccccc3C2=O)cc(OC)c1OC (stereo not drawn)	none
N#Cc1c(C(F)(F)F)cc(-c2cccs2)nc1SCc1cccnc1	m5-HT2A agonist 17
O=C(Nc1ccc(N2CCN(C(=O)c3ccco3)CC2)c(Cl)c1)c1cc2ccccc2o1	HTR5A ag 14
COc1ccc2[nH]c(C)c(CCNC(=S)Nc3cccc(C)c3)c2c1	none
O=C(COc1ccccc1)NS(=O)(=O)c1ccc(Cl)cc1	HTR5A ag 12
CC[C@]1(C(=O)OC)[C@H]2C(=O)N(Cc3ccccc3)C(=O)[C@H]2[C@H]2CN=C(SCc3ccc(C)cc3)N21	none
CCOC(=O)C1CCN(C2CCN(Cc3nc(-c4ccccc4)no3)CC2)CC1	none
Cc1ccc(S(=O)(=O)N2CCN(C(=O)c3ccco3)CC2)c(C)c1	HTR5A ag 10
CN(C)c1ccc(/C=C2\SC(=S)N(Nc3ncc(C(F)(F)F)cc3Cl)C2=O)cc1	none
Cc1nc(C)c(C(=O)NNS(=O)(=O)c2ccccc2)s1	HTR5A ag 10
O=C(c1ccco1)N(Cc1cccnc1)C(c1ccccc1)c1nc2ccccc2[nH]1 (stereo not drawn)	none (no result: OPRM1-OPRD1 ag, MOR-DOR inv ag, HTR5A inv ctr, HTR5A ag)
O=C(Oc1cccc(C(=S)N2CCOCC2)c1)c1ccc([N+](=O)[O-])cc1[N+](=O)[O-]	HTR5A ag 9.4
CCOC(=O)c1cnc(-c2ccc(C(F)(F)F)cn2)[nH]c1=O	none (no result: OPRM1-OPRD1 ag, MOR-DOR inv ag, HTR5A inv ctr, HTR5A ag)
C[N+]1(CC(=O)Nc2ccc(F)cc2)CCN(C(=O)c2ccco2)CC1	none
COc1cc2c(cc1OC)CN(C(=O)c1ccc(N3CCCC3)c([N+](=O)[O-])c1)CC2	none
O=C(NCC(=O)N1CC(O)CC1C(=O)N1CCCC1C(=O)OCc1ccccc1)OCc1ccccc1 (stereo not drawn)	none
CCN(CC)CCNC(=O)c1cc2c(s1)-c1ccccc1SC2	HTR5A ag 13
COC(=O)[C@H](NCc1ccc(OC)c(B(O)O)c1)C(C)C	HTR5A ag 11
CCn1nc(C)cc1-c1nnc(Sc2ncc([N+](=O)[O-])s2)n1C	none
COc1ccc(/C=C/C(=O)OCC(=O)NCCNC(=O)COC(=O)/C=C/c2ccc(OC)cc2)cc1	HTR5A ag 12
COc1ccccc1C(=O)NCCC(=O)NCC(C)(C)N1CCOCC1	m5-HT2A agonist 17
Cc1ccc(N(NC(=O)C(O)(c2ccccc2)c2ccccc2)C(=O)CCl)cc1	OPRM1-OPRD1 ag 31, HTR5A ag 48
Cc1ccc(NC(=O)CN(C)C(=O)c2cc(-c3cccs3)nn2-c2ccccc2)cc1	none
CC(C)c1ccc(C2C3=C(COC3=O)Nc3cc4c(cc32)OCO4)cc1 (stereo not drawn)	HTR5A ag 17
COC(=O)c1ccc(NC(=O)Cn2nnc(-c3cccs3)n2)cc1	none
C[C@H](NC(=O)C[C@@H]1CC[C@H]2[C@@H](COC[C@H](O)CN2Cc2ccc(C(F)(F)F)cc2)O1)c1ccccc1	none (no result: OPRM1-OPRD1 ag, MOR-DOR inv ag, HTR5A inv ctr, HTR5A ag)
Nc1nonc1C(=O)N/N=C/c1ccncc1	HTR5A ag 11
Cc1ccc(S(=O)(=O)N2CCN(C(=O)c3ccco3)CC2)cc1	none
COC(=O)c1ccc(NC(=S)N2CCN(C)CC2)cc1	HTR5A ag 13
Cc1ccc2c(c1)N(CC(=O)NCC1CCCO1)C(=O)C(C(C)C)O2 (stereo not drawn)	none
CCO[C@@H]1OC(C(=O)N2CCOCC2)=C[C@H](c2ccc(Br)cc2)[C@H]1CCCO	m5-HT2A agonist 18
COC(=O)C(NC(=O)C(NC(=O)C1CCC(C)CC1)C(C)C)C(C)C (stereo not drawn)	none
O=C(O)c1ccc(CNS(=O)(=O)c2ccc3ccccc3c2)cc1	HTR5A ag 9.9
O=[N+]([O-])c1cc(NCCO)c(N2CCCCCC2)c2nonc12	none
CCOc1ccc(NC(=O)C2CCN(S(=O)(=O)c3ccc4c(c3)NC(=O)C(C)S4)CC2)cc1 (stereo not drawn)	HTR5A ag 10
C=CCn1c(SCC(=O)Nc2ccc(-c3nc4ccc(C)cc4s3)cc2)nnc1-c1ccccc1	OPRM1-OPRD1 ag 20
COc1ccc2[nH]cc(CCNC(=O)Cc3c(F)cccc3Cl)c2c1	none
CC1CN(C(=O)CCS(=O)(=O)c2ccccc2)CC(C)O1 (stereo not drawn)	HTR5A ag 14
Cn1c(=O)c2c(nc(NCc3ccco3)n2C)n(C)c1=O	none
O=C1C(=O)C(Cl)=C(Cl)C(Cl)=C1Cl	none (no result: OPRM1-OPRD1 ag, MOR-DOR inv ag, HTR5A inv ctr, HTR5A ag)
CCn1c(C)nc2cc(C(=O)N/N=C/c3ccc(O)c(O)c3O)ccc21	HTR5A ag 13
O=C(COC(=O)Cc1ccccc1F)NC(=O)NC1CCCC1	HTR5A ag 12
O=C(CN1CCN(CCC(=O)Nc2ccccc2F)CC1)Nc1ccc(F)cc1	none

Screening data (PubChem BioAssay)
